In the library only some 1.3% were active in any assay of this set; here they are far more common.
AGP1-GFP MLPCN – yeast TOR pathway AGP1-GFP modulation | S. cerevisiae AGP1-GFP multiplex flow cytometry, 3 h; GFP as percent of DMSO wells | 320,000 compounds, 0.02% hits | GFP response vs DMSO, % at 10 µM;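 active = GFP response relative to DMSO above a set limit, near screen average plus 3 SD, cut at about 150% in these data; inconclusive = fewer than 70 cells counted for the yeast strain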;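 also: median GFP channel fluorescence of the gated AGP1 strain per well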
RPL19A TOR yeast – yeast TOR pathway RPL19A-GFP modulation. S. cerevisiae RPL19A-GFP strain, flow cytometry, 3 h; hits give low values. percent response vs DMSO, % at 10 µM. 330,000 compounds, 0.3% hits. AID 2025;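 active = percent response vs DMSO below 50%; inconclusive = fewer than 70 events counted for the yeast strain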;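 also: median channel GFP fluorescence of the barcoded RPL19A-GFP strain; ratio of sample median GFP to plate DMSO average so 100% = DMSO; lower means less RPL19A-GFP as with rapamycin TOR inhibition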
MEP2-GFP yeast – yeast TOR pathway MEP2-GFP modulation. 330,000 compounds, 0.51% hits. AID 2016. GFP response vs DMSO, % at 10 µM. S. cerevisiae MEP2-GFP strain, flow cytometry GFP, 3 h; 100% = DMSO control level;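 active = GFP response versus DMSO above a set limit, roughly screen mean plus 3 SD, cut at about 180% in these data; inconclusive = fewer than 70 cells counted for a yeast strain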;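 also: median GFP fluorescence of the barcode-gated MEP2-GFP cells per well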
CIT2 TOR yeast – yeast TOR pathway CIT2-GFP modulation | S. cerevisiae CIT2-GFP strain, flow cytometry, 3 h; 100 means same as DMSO wells | GFP response vs DMSO, % at 10 µM | 320,000 compounds, 0.065% hits;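 active = GFP response relative to DMSO above a set limit, near the screen mean plus 3 SD, cut at about 150% in these data; inconclusive = Fewer than 70 cells measured for a yeast strain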;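 also: ratio of well median GFP fluorescence to mean of DMSO wells on the plate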
LAP4-GFP MLPCN – modulators of TOR pathway LAP4-GFP in S. cerevisiae. S. cerevisiae LAP4-GFP multiplex, flow cytometry GFP, 3 h; median GFP as percent of DMSO wells. GFP response vs DMSO, % at 10 µM. 320,000 compounds, 0.34% hits. AID 2023;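 active = GFP response vs DMSO above a set limit, about the screen mean plus 3 SD, cut at about 150% in these data; inconclusive = under 70 cell events counted for the yeast strain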
Efflux pump mplx – inhibitors of Candida antifungal efflux pumps expressed in yeast; S. cerevisiae Candida pump triplex, Nile Red efflux; inhibition, % at 10 µM; 330,000 compounds, 0.44% hits; AID 485275;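 active = plate passing quality check with inhibition over a set limit, or well fluorescence over plate mean plus 4 SD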;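 also: Nile Red retained in pooled yeast measured as flow cytometry median fluorescence; 0% = buffer negative control and 100% = Enniatin B positive control; higher means more Nile Red kept so more efflux inhibition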
An asterisk follows results filed as active; u = inconclusive; x = no result given; [ ] = remark or other dose.

SMILES	AGP1-GFP MLPCN	RPL19A TOR yeast	MEP2-GFP yeast	CIT2 TOR yeast	LAP4-GFP MLPCN	Efflux pump mplx
Cc1ccccc1C1CCCN(Cc2nc(C3CC3)no2)C1 (stereo not given)	101	99	104	100	104	0
COc1cccc(OC)c1C(=O)Nc1ccc(C(=O)NCc2ccccc2)cc1	99	95	100	95	100	0
CCCCOC(=O)c1ccc(NC(=S)NC(=O)c2c(Cl)cnn2C)cc1	101	104	105	101	102	0
Cc1ccc2oc(C(=O)Nc3cc(C)on3)c(C)c2c1	103	99	112	106	108	0
CNC(=O)c1cccc(N2CCCC2=O)c1	95	99	89	83	88	0
COCc1cc(C)n(CC(=O)Nc2ccc(Cl)cc2Cl)c(=O)c1C#N	100	98	108	104	97	0
CCOC(=O)N1CCc2c(sc(NC(C)=O)c2C(N)=O)C1	101	101	104	98	109	0
COc1ccc(NC(=S)Nc2cccc(S(=O)(=O)N3CCCCC3)c2)cc1	u	23*[may fluoresce violet]	259*[may fluoresce violet]	u	54	1
O=C1c2ccccc2C(=O)c2c([N+](=O)[O-])ccc(O)c21	83	92	135	101	154*	0
O=C(Nc1cccnc1)c1c(O)c2cccc3c2n(c1=O)CC3	u	49*[may fluoresce violet]	150	u	38	0
O=C(NN1C(=O)/C(=C/C=C/c2ccccc2)SC1=S)c1ccncc1	109	97	101	98	124	0
O=C(c1ccc(S(=O)(=O)N2CCCC2)cc1)N(c1ccccc1)C1C=CS(=O)(=O)C1 (stereo not given)	112	101	103	105	120	0
Nc1cccc(-c2cnc3ccccc3n2)c1	102	103	106	105	99	0
C=CCNC(=S)N/N=C(\C)c1cccc(OC)c1	94	106	217*	100	123	-1
Cc1ccsc1C(=O)OCc1nnc(-c2ccccc2)o1	94	97	98	84	98	0
CC1CCN(S(=O)(=O)c2cccc(-c3cn4cc(Cl)ccc4n3)c2)CC1	98	93	93	87	158*	0
CN(C)C(CNC(=O)c1cnc(Cl)c(Cl)c1)c1ccccc1 (stereo not given)	93	99	103	99	90	1
COc1ccc(/C=N/NC(=O)Cn2nc([N+](=O)[O-])cc2C)c(OC)c1OC	u	33*[may fluoresce violet]	208*[may fluoresce violet]	u	100	0
CC1CC(=O)Nc2ccccc2N1C(=O)COc1ccc2ccccc2c1 (stereo not given)	98	93	100	100	90	0
COC(=O)C(Cc1ccc(O)cc1)NC(=O)C(C)Oc1ccccc1 (stereo not given)	101	100	104	98	98	0
CC(C(=O)Nc1ccccc1)N(C)CCOc1ccccc1 (stereo not given)	61	40*[may fluoresce violet]	299*[may fluoresce violet]	u	97	0
CC(C)Cn1c(=O)c(C(=O)NCc2ccc3c(c2)OCO3)c(O)c2ccccc21	u	29*[may fluoresce violet]	u	u	u	0
Cc1ccc(-n2ncc(C#N)c2/N=C/N(C)C)cc1	102	92	267*	117	158*	0
COc1ccc(N(C(=O)c2csnn2)C(C(=O)NC2CCCC2)c2cccs2)cc1 (stereo not given)	105	103	106	106	102	0
CN(Cc1ccccc1)C(=O)CCC1CCN(C(=O)CCC(F)(F)F)CC1	92	98	109	96	99	0
SMILES	AGP1-GFP MLPCN	RPL19A TOR yeast	MEP2-GFP yeast	CIT2 TOR yeast	LAP4-GFP MLPCN	Efflux pump mplx
CCC(C)NC(=O)C1c2ccccc2C(=O)N1Cc1ccc(F)cc1 (stereo not given)	96	100	101	97	95	0
Cc1ccc(N(C(=O)CNC(=O)c2ccco2)C(C(=O)NC2CCCC2)c2cccnc2)cc1C (stereo not given)	118	87	195*	98	186*	0
Cc1cccc(CSCc2ccc(C(=O)NC(C)C)o2)c1	123	104	259*	139	130	0
Cc1cc(NCc2cccnc2)nc(N)n1	99	103	101	101	98	0
Cc1ccc(Nc2nnc(SCC(=O)c3c(N)n(C4CC4)c(=O)[nH]c3=O)s2)cc1C	100	97	98	96	101	0
COCCNC(=O)c1c(CSc2ccc(Cl)cc2)noc1C(=O)NCc1ccccc1	96	101	99	97	98	0
Cc1nn(Cc2ccc([N+](=O)[O-])cc2)c(=O)n1-c1cccc(Cl)c1	108	96	217*	116	140	0
O=C(CSc1ccc(Cl)cc1)Nc1cccc(-c2nc3ccccc3[nH]2)c1	98	101	188*	104	113	-2
Cc1ccc(C(=O)NC(C)C(c2cccs2)N2CCCC2)s1 (stereo not given)	92	105	109	99	86	0
C=CCOc1ccc(C(=O)n2cc(C(=O)OC)c3ccccc32)cc1	90	99	186*	92	106	0
O=C(C1CCC(CNc2c(N3CCCCC3)c(=O)c2=O)CC1)N1CCCC1 (stereo not given)	95	95	95	94	98	0
Cc1cc(C)n(-c2ccc(C(=O)N3CCN(S(=O)(=O)c4ccc(C(C)C)cc4)CC3)cc2)n1	20	93	221*[may fluoresce violet]	u	77	0
COc1ccc(C2=CC3=C(Br)C(=O)C(C)(OC(=O)C4CCCC4)C(=O)C3=CO2)cc1 (stereo not given)	11	39*[may fluoresce violet]	138	u	128	0
C=CCC1(CC=C)CCCN1C(=O)c1cc(COc2ccc(C)nc2)on1	98	97	86	95	93	0
Cc1onc(NC(=O)NC(=O)c2c(Cl)cccc2Cl)c1Br	105	100	102	88	110	0
CCCCCOC(=O)C1=C(C)NC(=O)NC1c1ccc(OC)cc1 (stereo not given)	107	104	102	105	91	0
Cc1nn(-c2ccccc2)c(C)c1C1C(C#N)=C(N)Oc2n[nH]c(C)c21 (stereo not given)	31	43*[may fluoresce violet]	317*[may fluoresce violet]	u	113	0
Cc1nc2ncnn2c(C)c1CCC(=O)NCCCN1CCN(c2cccc(Cl)c2)CC1	u	24*[may fluoresce violet]	180*[may fluoresce violet]	u	104	0
CC1=C/C(=C/N(C)C)C(=O)O1	u	19*[may fluoresce violet]	u	u	130	0
